Experimental data reported in PubChem BioAssay AID1259343 (VanderVen Lab, College of Veterinary Medicine, Cornell …, 2017).
Out of some 6,200 compounds screened, about 2,900 (47%) were called active. Rule as the data show it: active = inhibition above about 50%; inactive = the rest. So high a share suggests a set chosen from earlier hits. The list shows a part of the results.

Assay: Mycobacterium tuberculosis growth inhibition, primary screen (AID 1259343)
Settings: inhibition: at 10 µM, hits give high values; outcome: 10 uM

Structure (SMILES) | inhibition
Cc1oc(-c2cc3c(cc2Cl)OCO3)nc1CN(C)Cc1ccc(C(F)(F)F)cc1 | 46.8% (inactive)
COc1ccc(C(=O)NCCCn2cccn2)cc1OC1CCN(C(C)=O)CC1 | 17.6% (inactive)
Fc1ccc(NN=Cc2ccc3c(c2)OCCO3)c(F)c1 | 37% (inactive)
NC(=O)c1c(NC(=O)CC23CC4CC(CC(C4)C2)C3)sc2c1CCC2 | 70.6% (active)
OC(C#Cc1ccccc1)c1ncc(-c2ccccc2)[nH]1 (centres undefined) | 20.7% (inactive)
COc1ccc([C@@H]2CC(=O)c3c(O)cc(O)cc3O2)cc1O | 67.2% (active)
Nc1c(C(=O)c2ccc(Br)s2)oc2ccccc12 | 43.5% (inactive)
O=c1nc(SCc2cccc(C(F)(F)F)c2)nc2ccccn12 | -26.8% (inactive)
CC(NS(=O)(=O)Cc1cccc(C(F)(F)F)c1)c1cccc(Br)c1 (centres undefined) | 25.3% (inactive)
Oc1ccc(Br)cc1C=NNc1ccc(F)cc1F | 58.9% (active)
CC(C)N1C(=O)C(=NN2C(=O)CSC2=S)c2ccccc21 | -42.2% (inactive)
O=C1/C(=C\c2ccc(Cl)cc2)COc2ccccc21 | 93.1% (active)
Cc1ccc2c(CC(=O)NC(C)C3CC4CCC3C4)coc2c1 (centres undefined) | 12.9% (inactive)
COc1ccc(S(=O)(=O)Oc2cccc(CNCc3ccc(F)cc3)c2)cc1 | 30.6% (inactive)
Cc1c(/C=C/c2ccc(Br)cc2F)n[nH]c(=O)c1C#N | 67% (active)
O=c1c(-c2ccc3c(c2)OCCO3)c(C(F)(F)F)oc2cc(O)ccc12 | 104% (active)
Cc1[nH]n(-c2nc3ccccc3s2)c(=O)c1C=NC(C)c1ccccc1 (centres undefined) | 86.9% (active)
COc1ccc(CN2CCN(c3ccc(Oc4ccccc4)cc3)C(=O)C2C)cc1 (centres undefined) | 28.7% (inactive)
COc1cc(COc2ccc(NC(C)=O)cc2)c(OC)cc1Br | 19.7% (inactive)
O=C(NCC(F)(F)F)c1cc(-c2ccccc2Cl)n[nH]1 | 30.1% (inactive)
CC1(Cc2ccccc2F)C(=O)Nc2ccc(-c3cccnc3)cc21 (centres undefined) | 55.3% (active)
CCC(C)(C)NS(=O)(=O)c1ccc(Cl)c(Cl)c1 | 82.7% (active)
O=[N+]([O-])c1ccc(Cl)cc1NN=C1C2CC3CC1CC(O)(C3)C2 | 47.3% (inactive)
CC(C)c1ccc(S(=O)(=O)NCC2CCCO2)cc1 (centres undefined) | -25.1% (inactive)
CCSc1nc2c(c(C3CC=CCC3)c1C#N)CCC2 (centres undefined) | 45.2% (inactive)
CC(Oc1ccc(-n2cnc(-c3ccccc3)c2)cc1)C(N)=O (centres undefined) | 43.6% (inactive)

Structure (SMILES) | inhibition
O=[N+]([O-])c1cc(Br)c(O)c(Br)c1 | 98.7% (active)
COc1ccc(CCN(Cc2ccc(C)o2)C(=O)CN(C(=O)c2ccccc2Cl)C2CC2)cc1OC | -5.97% (inactive)
N#CC1=C(N)SC(N)=C(C#N)C1c1ccc(-c2ccccc2)cc1 | 14.3% (inactive)
O=S(=O)(Nc1nc2ccccc2nc1Nc1ccc2c(c1)OCO2)c1cccc2nsnc12 | -10.2% (inactive)
O=C(CCl)NCCCCCCCCCNC(=O)CCl | 93.8% (active)
S=C(NNc1ccccc1)NC12CC3CC(CC(C3)C1)C2 | 84.2% (active)
O=C(NCCCOCc1ccccc1)c1cc(Cl)c[nH]1 | 77.7% (active)
CN1C(=CC=NN=c2sc3ccccc3n2C)C(C)(C)c2ccccc21 | 4.19% (inactive)
O=C1Nc2ccc(Br)cc2C12Nc1ccccc1S2 (centres undefined) | 5.83% (inactive)
CC(SC1CCCC1)C(=O)N1CCCC1 (centres undefined) | 52.1% (active)
C=Cc1ccc(CSc2nccn(-c3ccc(C)cc3)c2=O)cc1 | 95.7% (active)
CC(C)(C)C(=O)Nc1nc(-c2cccc(Br)c2)cs1 | 57.1% (active)
Oc1c(C(c2ccc(Br)cc2)N2CCCC2)ccc2cccnc12 (centres undefined) | 77.3% (active)
O=C(O)c1ccc(COc2cccc(Cl)c2)s1 | 81.8% (active)
O=C(NCc1cccs1)c1cc(Br)ccc1F | 83.2% (active)
O=C(CN1C(=O)CC2(CCCC2)C1=O)c1ccc(Cl)s1 | -28.2% (inactive)
N#Cc1cccc(C(=O)NCc2cccc(-c3ncc(-c4ccc(F)cc4)[nH]3)c2)c1 | 81.2% (active)
CC1CCc2ccc(F)cc2N1S(=O)(=O)c1ccc(Cl)s1 (centres undefined) | 30.3% (inactive)
CCOc1ccc(-n2ccnc(NCc3cccs3)c2=O)cc1 | 71.3% (active)
O=S(=O)(CCCOc1ccc2c(c1)OCO2)N1CCCCC1 | 88.8% (active)
COCC1CCCN(c2nncc(-c3ccc(Cl)cc3)n2)C1 (centres undefined) | 9.94% (inactive)
CC1(C)CC2CC(C)(CN2C(=O)c2cc3c(s2)CCCC3)C1 (centres undefined) | 47.7% (inactive)
O=C(c1ccc2c(c1)OCO2)C1CCCN(Cc2c(F)cccc2Cl)C1 (centres undefined) | -16.5% (inactive)
COc1cccc(C(=O)Nc2cc(C3CC3)nn2-c2nc(C)cc(=O)[nH]2)c1OC | 99.8% (active)
Cc1ccc(NC2CCCN(C(=O)C3CCCCC3)C2)cc1C (centres undefined) | 49% (inactive)
COc1ccc(Oc2cnn(-c3ccc(Cl)cc3)c(=O)c2Nc2ccc(C(=O)O)cc2)cc1 | 28% (inactive)

Structure (SMILES) | inhibition
CCOC(=O)/C=C/c1c([N+](=O)[O-])sc(Br)c1Br | 103% (active)
O=C(C=Cc1cccs1)N1CCN(Cc2nc3ccccc3s2)CC1 | 67.3% (active)
CCN(CC)S(=O)(=O)c1cccc(S(=O)(=O)c2ccc(Cl)c(Cl)c2)c1 | 1.03% (inactive)
Cc1ccccc1C1CC(N(C(=O)c2ccc(Br)cc2)C2CC2)C1 (centres undefined) | 82.4% (active)
Cc1ccc(NCCOc2ccccc2F)cc1-n1cnnn1 | 54.8% (active)
CC1CCN(CC(=O)Nc2ccc([N+](=O)[O-])cc2)CC1 | 8.26% (inactive)
CC1(C)CC(=O)C(C(=O)Nc2sc3ccccc3c2Cl)C(=O)C1 | 98.3% (active)
COc1cc(C=Nc2ccc(I)cc2)cc(OC)c1OC | 75.7% (active)
CSc1ccc(NC(=O)c2cn[nH]n2)cc1Cl | 95.5% (active)
CC(=O)C1=NN(c2ccccc2)C2C(=O)N(c3ccc(Br)cc3)C(=O)C12 (centres undefined) | 14.1% (inactive)
Cn1ccsc1=NC(=O)c1csc(-c2ccc(Cl)cc2)n1 | 15.8% (inactive)
CSCCCNC(=O)c1ccc(-c2ccc(F)cc2)s1 | 2.44% (inactive)
CCOC(=O)NC(n1ccnc1)C(F)(F)C(F)(F)C(F)(F)C(F)F (centres undefined) | 15.8% (inactive)
COC(=O)COc1ccc2c(=O)c(Oc3ccc(OC)cc3)coc2c1 | 8.04% (inactive)
CC(C)(C)c1ccc(CC2CCN(C(=O)CCCl)CC2)cc1 | 82% (active)
Brc1ccccc1-c1csc(=Nc2cccnc2)n1C1CC1 | 36.9% (inactive)
CCC(C(=O)Nc1cc(C2CC2)nn1-c1nc(C)cc(=O)[nH]1)c1ccccc1 (centres undefined) | 100% (active)
CCc1ccc(CN(C)C(=O)NCCC2CCCC2)cc1 | 99.2% (active)
Cc1cc(C)cc(NC(=O)c2ncn(-c3ccccc3C)n2)c1 | 77.4% (active)
CCNC(=O)CSc1nnc(-c2ccc(C)cc2)o1 | 93.8% (active)
C=CCNC(=O)C=Cc1cccs1 | 92.6% (active)
CCCn1cc(SCC(=O)N2CCc3ccccc32)c2ccccc21 | 16.9% (inactive)
O=C(NCC(c1ccco1)N1CCc2ccccc21)C(=O)Nc1ccccc1[N+](=O)[O-] (centres undefined) | 5.43% (inactive)
CC1CCc2sc(C(=O)NCc3ccc4c(c3)OCO4)cc2C1 (centres undefined) | -11% (inactive)
CN(Cc1ccc(F)cc1)C(=O)NCc1ccc2c(c1)OCO2 | 67.4% (active)
Nc1ccc2c(c1)Cc1ccccc1-2 | 0.14% (inactive)

Structure (SMILES) | inhibition
CC1CC(C)CN(S(=O)(=O)NCc2cc3ccccc3[nH]2)C1 (centres undefined) | 27.9% (inactive)
S=C(NC1Cc2ccccc2C1)N1CCCC1 | 14.2% (inactive)
Cc1ccc(N=Nc2cn[nH]c2C)cc1 | -8.23% (inactive)
CCc1cc2c(N3CCCCC3)ncnc2s1 | 46.7% (inactive)
Brc1ccc(Sc2ncnc3sccc23)cc1 | 19.4% (inactive)
c1ccc2c(c1)OCC(CSc1nnnn1C1CCCC1)O2 (centres undefined) | 96.2% (active)
COc1ccc2cc(C3CN(CCC(F)(F)C(F)F)CCO3)ccc2c1 (centres undefined) | 42.7% (inactive)
Cc1ccccc1-c1nc(CN2CCN(c3ncc4ccccc4n3)CC2)c(C)o1 | 20.3% (inactive)
CC(=O)Nc1ccc(CC(=O)OCc2ccc(F)cc2)cc1 | 37.7% (inactive)
Cc1nnc(NC(=O)C(C)SC(F)(F)F)s1 (centres undefined) | 91.5% (active)
COC(=O)c1ccc(NC(=O)Cc2cc(-c3cc4ccccc4o3)on2)cc1 | 84% (active)
Cc1cc(C(C)(C)C)cc(C)c1CCNS(=O)(=O)N(C)C | 27.1% (inactive)
Cc1cccc(CN2CCN(Cc3ccc(Cl)c(F)c3)CC2=O)c1 | 6.7% (inactive)
O=c1[nH]c(=S)[nH]c2nc(-c3cccs3)cc(C(F)(F)F)c12 | 34.4% (inactive)
CN=c1scc(-c2cccc(Br)c2)n1N=Cc1ccncc1 | 13.7% (inactive)
Nc1ncc(Cc2ccc(Cl)cc2F)s1 | 35.3% (inactive)
COc1ccc(NC(=O)N(Cc2ccco2)C(C)c2nc3ccccc3c(=O)n2-c2ccccc2)cc1 (centres undefined) | -7.33% (inactive)
Cc1ccc(C2CC2C(=O)NS(=O)(=O)c2ccc(F)cc2)s1 (centres undefined) | -6% (inactive)
NC(Cc1cnc[nH]1)C(=O)Nc1ccc2ccccc2c1 (centres undefined) | 72.9% (active)
CN(Cc1ccccc1C(F)(F)F)c1ncc(C(N)=O)cc1Cl | 39.2% (inactive)
COc1ccc(CC(=O)Nc2cc(C)nn2-c2nc(C)c(C)c(=O)[nH]2)cc1OC | 100% (active)
COC(=O)c1c(NC(=O)c2ccccc2Cl)sc2c1CCCC2 | 98.2% (active)
FC(F)(F)c1cccc(OCCCCn2cnc3ccccc32)c1 | 76.6% (active)
c1ccc(CCC2CCN(Cc3nc(COc4ccccc4)no3)CC2)cc1 | inactive
CCC(CC)C(NC[c-]1[c-][c-][c-][c-]1)c1ccccc1.[Fe].[c-]1[c-][c-][cH-][c-]1 (centres undefined) | 36.6% (inactive)
CCS(=O)(=O)Oc1ccc(CN(C(=O)c2cccc([N+](=O)[O-])c2)C(C)C)cc1 | -14.5% (inactive)
